A selection: hits, their analogues and other compounds. The true share with any hit is near 3.5%.
TEAD-YAP inh: TEAD-YAP interaction inhibition; HEK-TIYL cells, TEAD-Gal4/YAP UAS-luciferase luminescence; inhibition, % at 9.12 µM; 640,000 tested, 1.4% active; in the data active = inhibition above about 32%
FBW7 activator: activators of human E3 ligase FBW7; Q969H0; AlphaScreen FBW7–phospho-cyclin E peptide binding, activator screen; normalized activity (activation), % at 26.1 µM; 650,000 tested, 0.13% active; AID 1259310; in the data active = normalized activity above about 1.9%;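 also: purified mutant Fbw7 with reduced substrate affinity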
Target sequence (Q969H0 whole entry, looked up): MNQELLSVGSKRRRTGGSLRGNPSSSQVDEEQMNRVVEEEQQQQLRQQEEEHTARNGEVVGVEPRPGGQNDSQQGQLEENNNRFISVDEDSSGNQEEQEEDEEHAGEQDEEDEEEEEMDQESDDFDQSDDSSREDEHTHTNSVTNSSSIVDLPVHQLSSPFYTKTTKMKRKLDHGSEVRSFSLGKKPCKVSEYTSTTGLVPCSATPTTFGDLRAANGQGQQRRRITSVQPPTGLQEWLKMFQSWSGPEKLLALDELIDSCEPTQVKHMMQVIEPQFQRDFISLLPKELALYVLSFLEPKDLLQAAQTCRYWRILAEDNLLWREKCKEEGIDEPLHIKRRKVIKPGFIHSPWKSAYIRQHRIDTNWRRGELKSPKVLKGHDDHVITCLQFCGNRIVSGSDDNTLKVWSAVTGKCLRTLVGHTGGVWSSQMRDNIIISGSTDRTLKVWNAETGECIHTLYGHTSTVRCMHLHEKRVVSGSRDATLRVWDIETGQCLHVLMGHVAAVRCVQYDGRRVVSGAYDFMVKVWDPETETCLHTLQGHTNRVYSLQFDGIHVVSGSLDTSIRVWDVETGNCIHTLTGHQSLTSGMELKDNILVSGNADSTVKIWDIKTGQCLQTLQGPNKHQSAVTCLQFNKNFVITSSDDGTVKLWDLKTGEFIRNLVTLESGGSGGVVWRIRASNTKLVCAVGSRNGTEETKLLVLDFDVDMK
MITF primary: human MITF inhibition, primary screen; AlphaScreen MITF homodimerization, bead proximity signal; inhibition, % at 2.6 µM; 650,000 tested, 0.91% active; in the data active = inhibition above about 50%
GPR151 ag: activates the human receptor GPR151; PathHunter beta-arrestin GPR151 cells, luminescence; activation, % at 11.2 µM; 650,000 tested, 1% active; in the data active = activation above about 4.9%
GPR151 confirm: human GPR151 activation, confirmation screen | shares compounds with GPR151 ag | GPR151 PathHunter beta-arrestin cells, luminescence, 90 min; % of EA-reagent control over plate median | activation, % at 11.2 µM | 6,700 tested, under 10 active;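 active = mean percent activation across replicates above the confirmation screen cutoff of 4.91%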
GPR119 counter: GPR119 activation, counter-screen for GPR151 activators | GPR119 PathHunter beta-arrestin cells, luminescence, 90 min; 0 = compound-well median, 100 = enzyme-acceptor control | shares compounds with GPR151 ag | activation, % at 11.2 µM | 6,700 tested, 0.3% active;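 active = mean percent activation in the counterscreen above 29.09%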;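 also: counterscreen on off-target GPR119 to flag nonselective hits from the GPR151 activator screen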
Of the large screens only hits and unclear results are named; the others gave an inactive call (follow-up assays come after a bar, where shown).

CCc1ccc(S(=O)(=O)N2CCN(C)CC2)cc1	none
CCNc1nc(NCC)n2c(SCC(=O)OCC)nnc2n1	GPR151 ag 26 | GPR151 confirm inactive | GPR119 counter inactive
COc1ccc(-c2ccc(/C=N/N3C(=O)C4C5C=CC(C6CC56)C4C3=O)o2)c([N+](=O)[O-])c1 (stereo not drawn)	GPR151 ag 5.0 | GPR151 confirm inactive | GPR119 counter inactive
Cc1ccc(NC(=O)CN(C)S(=O)(=O)c2ccc(Br)cc2)cc1Cl	GPR151 ag 9.5 | GPR151 confirm inactive | GPR119 counter inactive
CCN(CC)c1ccc(NC(=O)C2CC3CCCN3C23C(=O)Nc2ccccc23)c(C)c1 (stereo not drawn)	GPR151 ag 5.4 | GPR151 confirm inactive | GPR119 counter inactive
Brc1cccc(CN2CCOCC2)c1	none
CCOC(=O)C(C)Oc1ccc2c(=O)c(Oc3ccc(OC)cc3)coc2c1 (stereo not drawn)	none
COc1cccc(C2(CC(=O)N3CCC(OC)CC3)CC(=O)N(C3CCCC3)C2=O)c1 (stereo not drawn)	none
CC(=O)c1ccc(NC(=O)CSc2nnc(Cc3cccn3C)n2C)cc1	none
CC(C)(C)OC(=O)NCC(=O)NC(Cc1ccc(OCc2ccccc2)cc1)C(N)=O (stereo not drawn)	GPR151 ag 5.1 | GPR151 confirm inactive | GPR119 counter inactive
CCC(C)NC(=O)c1sc2nc(C)nc(N3CCC(C)CC3)c2c1C (stereo not drawn)	GPR151 ag 6.9 | GPR151 confirm inactive | GPR119 counter inactive
CN(CCO)C(=O)c1cc(COc2cccc3cnccc23)on1	GPR151 ag 6.7 | GPR151 confirm inactive | GPR119 counter inactive
COc1ccccc1N1CCN(C2CCCN(Cc3ccccc3O)C2)CC1 (stereo not drawn)	GPR151 ag 8.0 | GPR151 confirm inactive | GPR119 counter inactive
CC(=O)N1CCN(Cc2cccc(F)c2)CC1	GPR151 ag 5.4 | GPR151 confirm inactive | GPR119 counter inactive
CCN/N=C1/C(=N/O)CCc2nonc21	none
COc1ccc([N+](=O)[O-])cc1/C=C1\C(=O)N(c2ccccc2)N=C1C	GPR151 ag 8.1 | GPR151 confirm inactive | GPR119 counter inactive
CCCCCCSc1nc(-c2ccccc2)cc(-c2ccccc2OC)c1C#N	none
CN(C(=O)N1CCN(C(=O)N(C)c2ccccc2)CC1)c1ccccc1	none
CC1(CC(=O)N/N=C/c2cccc(Br)c2)OCCO1	none
CCOC(=O)C1(Cc2ccc(Cl)cc2)CCN(CCC(C)O)CC1 (stereo not drawn)	GPR151 ag 5.0 | GPR151 confirm inactive | GPR119 counter inactive
COc1ccc(Cl)cc1C(=O)Nc1ccc(Nc2cc(-n3cccn3)ncn2)cc1	none
O=C(CN1C(=O)C2(SCC(=O)N2c2ccc(F)c(F)c2)c2ccccc21)NCCc1ccccc1 (stereo not drawn)	GPR151 ag 5.4 | GPR151 confirm inactive | GPR119 counter inactive
Cc1ccc(S(=O)(=O)N(CC(N)=O)c2cccc([N+](=O)[O-])c2)cc1	GPR151 ag 8.4 | GPR151 confirm inactive | GPR119 counter inactive
CCn1c(-c2ccc(F)cc2)cnc1SCC(=O)N1CCCC(C)C1 (stereo not drawn)	none
O=C(/C=C/c1cc([N+](=O)[O-])ccc1O)Nc1cccc(Br)c1	GPR151 ag 5.6 | GPR151 confirm inactive | GPR119 counter inactive
CCOCCCNC(=S)N1CCN(c2nc(-c3ccc(F)cc3)cs2)CC1	TEAD-YAP inh 33, GPR151 ag 5.8 | GPR151 confirm inactive | GPR119 counter inactive
Cc1sc2nc(SCC(=O)N3CCCCC3C)nc(N)c2c1C (stereo not drawn)	GPR151 ag 11 | GPR151 confirm inactive | GPR119 counter inactive
CCCCCC(=O)Nc1sc2c(c1C(N)=O)CCCC2	none
O=C1CCC(c2ccccc2)=NN1c1ccccn1	none
COc1ccc(C(=O)NC(=S)NC2CCS(=O)(=O)C2)cc1 (stereo not drawn)	none
COc1cccc(C(=O)NC(c2ccccc2)c2cc(Cl)c3cccnc3c2O)c1 (stereo not drawn)	none
CCOC(=O)C1CCN(c2c(N3CCN(c4cccc(Cl)c4)CC3)c(=O)c2=O)CC1	GPR151 ag 5.2 | GPR151 confirm inactive | GPR119 counter inactive
COc1cc(OC)cc(C(=O)NNC(=O)NC2CCCCC2)c1	GPR151 ag 7.3 | GPR151 confirm inactive | GPR119 counter inactive
COc1ccc(-c2ccc(S(=O)(=O)N3CCOCC3)cc2)cc1	none
COc1ccc2ccccc2c1CN1CCN(C(=O)c2cccnc2)CC1	none
O=C(Nc1cccc(Cl)c1)C1C2C=CC3(O2)C1C(=O)N(CCCN1CCN(Cc2ccccc2)CC1)C3C(=O)NC1CCCCC1 (stereo not drawn)	none
Cn1cc(CN2CCOCC2)c(-c2ccc3c(c2)OCCO3)n1	GPR151 ag 9.2 | GPR151 confirm inactive | GPR119 counter inactive
CCOC(=O)c1c(NC(=O)c2ccc(Br)cc2)sc(C)c1C	none
Cn1nc([N+](=O)[O-])nc1Oc1ccc(C(=O)OCc2ccccc2)cc1	none
COc1cccc(C2=N/C(=C\c3cn(C(C)=O)c4ccccc34)C(=O)O2)c1	GPR151 ag 7.5 | GPR151 confirm inactive | GPR119 counter inactive
C[C@H](c1ccccc1)n1c(=O)[nH]c2ncc(-c3ccc(C(=O)N4CCOCC4)cc3)nc21	none
O=C(CSc1nnc(CNC(=O)c2ccccc2)o1)NCc1ccco1	GPR151 ag 7.8 | GPR151 confirm inactive | GPR119 counter inactive
COc1ccc(CCNc2cc(-c3ccc(OC)nc3)ncn2)cc1	GPR151 ag 5.2 | GPR151 confirm inactive | GPR119 counter inactive
COc1cc(NC(=O)NC(C)C)c2ncccc2c1	none
CC(C)CNC(=O)c1cnc2sccn2c1=O	none
CCNC(=O)c1sc2cc(C)ccc2c1Cl	GPR151 ag 6.4 | GPR151 confirm inactive | GPR119 counter inactive
CC(C)(Cc1ccc(O)cc1)NC(=O)SCc1ccccc1	none
CC(=O)CC1OC(=O)C(Oc2ccccc2)=C1Br (stereo not drawn)	none
NC(=O)c1ccc(-c2ccc3c(-c4ccc(N5CCNCC5)cc4)[nH]nc3n2)cc1	GPR151 ag 5.9 | GPR151 confirm inactive | GPR119 counter inactive
O=C(COC(=O)c1ccccc1)c1ccc2ccccc2c1	GPR151 ag 5.4 | GPR151 confirm inactive | GPR119 counter inactive
O=C(Cn1cnc2c(nnn2-c2ccc(F)cc2)c1=O)c1ccc(Cl)cc1	none
COc1ccc(/C=C2/C(=O)ON=C2c2ccccc2)cc1	none
CCC(CC)CN1CCc2nnc(CCNC(=O)COc3ccccc3)n2CC1	GPR151 ag 5.1 | GPR151 confirm inactive | GPR119 counter inactive
O=C(O)CNS(=O)(=O)c1ccc(Br)s1	none
O=S(=O)(NC1CCN(Cc2ccccc2)CC1)c1ccc(F)c(F)c1	GPR151 ag 7.1 | GPR151 confirm inactive | GPR119 counter inactive
Cc1nc2c(C(=O)Nc3ccc(Cl)cc3)snc2c(=O)[nH]1	none
CNCCCOc1ccc(C(C)(C)c2ccccc2)cc1	none
